Experimental findings from PubChem BioAssay AID2284139 (EPA ToxCast) are described below.

The source made the active and inactive calls. How the source made its calls: active means hit-call score of the fitted dose curve at least 0.9, where 1 is the maximum; inactive means score below 0.9.

Sequence of human ZAP70 Tyrosine Kinase, ZAP70 (gene 7535) (P43403 whole entry, looked up): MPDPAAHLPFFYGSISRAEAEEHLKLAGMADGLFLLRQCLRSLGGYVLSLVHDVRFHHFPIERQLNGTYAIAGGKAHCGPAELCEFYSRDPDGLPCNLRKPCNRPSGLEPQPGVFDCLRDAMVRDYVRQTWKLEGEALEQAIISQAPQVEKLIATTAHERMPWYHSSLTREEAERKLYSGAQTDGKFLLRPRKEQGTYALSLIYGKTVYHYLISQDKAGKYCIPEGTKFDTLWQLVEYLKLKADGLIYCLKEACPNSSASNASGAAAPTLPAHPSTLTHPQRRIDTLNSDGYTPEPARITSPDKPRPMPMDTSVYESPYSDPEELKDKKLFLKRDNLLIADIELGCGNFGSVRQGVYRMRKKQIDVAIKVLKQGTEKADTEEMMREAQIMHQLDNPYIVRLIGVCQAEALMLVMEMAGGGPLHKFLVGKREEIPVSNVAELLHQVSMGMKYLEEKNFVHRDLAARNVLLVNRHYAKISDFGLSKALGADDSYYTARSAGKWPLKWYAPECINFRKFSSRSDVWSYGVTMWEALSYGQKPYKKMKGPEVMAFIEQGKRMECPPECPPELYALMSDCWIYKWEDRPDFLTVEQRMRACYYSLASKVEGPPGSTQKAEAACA

The target of the assay is human ZAP70 Tyrosine Kinase, ZAP70 (gene 7535) (UniProt P43403). The assay is described as follows: ERF_FR_ENZ_hZAP70: Eurofins (ERF) Enzymatic Radiometric [Km ATP] KinaseProfiler LeadHunter Assay for human ZAP70 Tyrosine Kinase. The procedure:
ERF_FR_ENZ_hZAP70 is a biochemical, single-readout assay that uses extracted gene-proteins in a cell-free assay. Measurements were taken 0.25 hour after chemical dosing in a 96-well plate. See ZAP70 Human TK Kinase Enzymatic HTRF Assay [Km ATP], Cerep.ERF_FR_ENZ_hZAP70 is an assay component calculated from the ERF_FR_ENZ_hZAP70 assay. It is designed to measure enzyme activity using a type of enzyme reporter as detected by fluorescence intensity with HTRF technology.Data from the assay component ERF_FR_ENZ_hZAP70 was analyzed at the assay endpoint, ERF_FR_ENZ_hZAP70, in the positive analysis fitting direction relative to DMSO as the negative control and baseline of activity. Using a type of enzyme reporter, loss-of-signal activity can be used to understand changes in enzymatic activity as they relate to gene ZAP70. To generalize the intended target to other relatable targets, this assay endpoint is annotated to the kinase intended target family, where the subfamily is protein tyrosine kinase.
ZAP-70 (h) is incubated with 50 mM Tris pH 7.5, 0.1 mM EGTA, 0.1 mM Na3VO4, 0.1% […], 0.1 mg/mL poly(Glu, Tyr) 4:1, 10 mM MnCl2, 10 mM MgAcetate and [gamma-33P]-ATP (specific activity and concentration as required). The reaction is initiated by the addition of the Mg/ATP mix. […]
Turning to `O=C(/C=C/c1ccc(O)cc1)CC(=O)/C=C/c1ccc(O)cc1`, the call was inactive.
